Measured values published in ChEMBL document CHEMBL1157539, “Thousands of chemical starting points for antimalarial lead identification” (Nature, 2010).
“And” between values parts separate entries of the source, which are not always exact repeats. Identical values can stand only once.

Columns and labels:
Assay type in all cases: functional
[1] = tested on: Plasmodium falciparum; assay: GSK_TCMDC: Inhibition of Plasmodium falciparum 3D7 in whole red blood cells, using parasite LDH activity as an index of growth. Test compounds present at 2uM
[2] = tested on: Plasmodium falciparum; assay: GSK_TCMDC: Inhibition of Plasmodium falciparum Dd2 in whole red blood cells, using parasite LDH activity as an index of growth. Test compounds present at 2uM
[3] = tested on: HepG2; assay: GSK_TCMDC: Percent inhibition of human HepG2 cell line. Test compounds present at 10uM.

SMILES | Inhibition [1] | Inhibition [2] | Inhibition [3]
CN(c1cc(NC(=O)c2ccc(F)cc2)ccn1)C1CCN(Cc2cccc(O)c2)CC1.O=C(O)C(F)(F)F | 100% | 82% | 3%
COc1ccc(C(=O)C2CC2CN2CC=C(c3c[nH]c4ccc(OC)nc34)CC2)cc1 (stereo unspecified) | 98% | 91% | 8%
C=C[C@H]1CN2CC[C@@H]1C[C@H]2[C@H](O)c1cc(-c2ccc(F)cc2)nc2ccc(OC)cc12.Cl | 99% | 98% | 5%
CCCCCNC(=N)N/N=C/c1c[nH]c2ccc(OC)cc12.Cl | 86% | 2% | 16%
CCN(CC)CCOC(=O)C(OC)(c1ccccc1)c1ccccc1 | 97% | 6% | 0%
COc1ccc(CC(C)NCC(O)c2ccc(Cl)c(Cl)c2)cc1 (stereo unspecified) | 98% | 96% | 0%
C/C=C1/CN2CC[C@H]1C[C@H]2[C@H](O)c1ccnc2ccc(OC)cc12 | 99% | 45% | 0%
CC(=O)N(Cc1ccccc1-c1cccc(CNCCc2ccccc2)c1)C1CCN(Cc2ccccc2)CC1.O=C(O)C(F)(F)F | 89% | 30% | 19%
Cc1[nH]c2cc(Cl)ccc2c1C1=CCN(CCCCC2(C)C(=O)Nc3c(F)cccc32)CC1 (stereo unspecified) | 90% | 74% | 14%
O=C1NCN(c2ccc(O)cc2)C12CCN(CCCC(c1ccc(F)cc1)c1ccc(F)cc1)CC2 | 94% | 34% | 20%
COC(=O)c1ccc(CC(C)NCC(O)c2cccc(C(F)(F)F)c2)cc1 (stereo unspecified) | 94% and 97% | 73% and 87% | 0%
COc1cccc(C2(C)CCN(CCCCNC(=O)c3ccc(NC(=O)c4ccc(Cl)cc4)cc3)CC2)c1.Cl | 97% | 72% | 19%
CC[C@H]1CN2CC[C@H]1C[C@H]2[C@H](O)c1cc(/C=C/c2ccccc2)nc2ccc(OC)cc12 | 99% | 99% | 16%
CC(Cc1ccc(OCCOc2ccccc2)cc1)NCC(O)c1cccc(Cl)c1 (stereo unspecified) | 99% | 99% | 12%
CNCCCN(C)C(=O)Oc1c(Br)c(C)nc(C)c1-c1ccc(Oc2ccc(OC(F)(F)F)cc2)cc1.Cl | 96% | 96% | 17%
CS(=O)(=O)Nc1ccc2c(C3CCN(CC4CCN(C(=O)/C=C/c5ccc(Cl)c(Cl)c5)CC4)CC3)c[nH]c2c1 | 99% | 70% | 28%
CC(C)NC(=O)Cn1cc(C2CCN(CC3CCN(C(=O)/C=C/c4ccc(Cl)c(Cl)c4)CC3)CC2)c2ccccc21.O=C(O)C(F)(F)F | 97% | 55% | 31%
Oc1ccc(Cl)cc1CN1CCC(CCOC(c2ccccc2)c2ccc(Cl)cc2)CC1 (stereo unspecified) | 98% | 100% | 32%
COCCNCc1ccc(-c2cccc(CN(C(=O)CCC3CCCC3)C3CCN(Cc4ccccc4)CC3)c2)cc1.O=C(O)C(F)(F)F | 91% | 86% | 50%
CN1CC=C(c2c[nH]c3ccc(-c4ccccc4)cc23)CC1 | 93% | 60% | 14%
Cc1[nH]c2ccccc2c1C1=CCN(CCCCC23CCCc4cccc(c42)NC3=O)CC1 (stereo unspecified) | 95% | 91% | 9%
Cc1ccc(CC(C)NCC(O)c2cccc(C(F)(F)F)c2)cc1.Cl (stereo unspecified) | 99% | 97% | 6%
